Screens deposited in PubChem by several laboratories.
HSF1 activator – increases HSF-1 driven luciferase reporter signal; hit rate 1.7% among 300,000; NIH3T3-HGL HSF-1 luciferase reporter, MG132, 8 h; 100% = twice DMSO control signal; AID 504408; activation, % at 9 µM;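 active = mean replicate activation of at least 50% with a set share of replicates each reaching 50%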;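 also: 0% = median of the neutral control wells and 100% = twice that signal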
Hsp70 activator – transcriptional activators of Hsp70; activation, % at 10 µM; hit rate 0.04% among 200,000; HeLa Hsp70 promoter luciferase reporter, luminescence; scaled: vehicle 0, proteasome-inhibitor control 100%;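 active = activation above the mean across all tested compounds plus 3 SD, cutoff set per campaign, cut at about 5.5% in these data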;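 also: 100% = MG132 at 30 µM as the positive control and 0% = DMSO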
TNF death inh – blocks TNF-alpha induced death of Jurkat FADD-/- cells; hit rate 0.068% among 220,000; AID 463075; activation (protection from cell death), % at 10 µM; Jurkat FADD-/- TNF necroptosis rescue, ATP luminescence, 24 h; 0 = TNF only, 100 = no-TNF cells;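 active = activation, meaning protection from cell death, of at least 50% relative to plate controls; inactive = activation below 50%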;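 also: necroptosis triggered by 40 ng/mL TNF-alpha added together with compound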
zVAD death inh – blocks zVAD induced death of L929 cells. viability rescue, % at 10 µM. hit rate 0.38% among 220,000. L929 zVAD necroptosis rescue, ATP luminescence, 24 h; with zVAD 60 µM. AID 1377;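 active = activation, scaled between plate controls, above about 75%, limit read from the data; inactive = activation under that limit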;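 also: 0% = zVAD with DMSO and 100% = DMSO alone without zVAD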
Hsp70 act DR – dose response of Hsp70 transcriptional activators; AID 1252; shares compounds with Hsp70 activator; HeLa hsp70.1pr-luc reporter, luciferase luminescence; calls only at 99 µM; hit rate 10% among 70;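 active = over 50% activation at some tested dose; inactive = under 50% activation at every tested dose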
Numbers without * were called inactive; i = inactive; nt = not tested or not shown. An excerpt weighted towards active compounds, which were near 1.9% of everything screened.

SMILES | HSF1 activator | Hsp70 activator | TNF death inh | zVAD death inh | others
Cc1cc(C)c(C(=O)C(C)OC(=O)c2ccc(Cl)nc2)cc1C (centres undefined) | 7 | nt | nt | nt
CCOc1ccc(-c2nc(CN3CCCCC3CCn3cccn3)c(C)o2)cc1 (centres undefined) | -9 | nt | 1 | 0
COc1ccc2c(c1)CC/C(=C\C=C\c1ccccc1OC)C2=O | 58* | 0 | -4 | 0
O=c1c(-c2nc3ccccc3s2)cccn1Cc1ccc(Cl)c(Cl)c1 | 52* | 0 | 0 | 1
COc1ccccc1CNC(=O)COC(=O)C1CCN(S(=O)(=O)c2ccccc2)CC1 | -7 | nt | nt | nt
Nc1ccc(Sc2ccc([N+](=O)[O-])cc2)cc1 | 5 | 0 | 4 | 1
CCc1ccc(NC(=O)CSC2=C(C#N)C(c3ccc4c(c3)OCO4)CC(=O)N2)cc1 (centres undefined) | 64* | 0 | 1 | 4
CCOc1ccc(-c2ccc(SCC(=O)NC3CCCCC3)nn2)cc1 | 43 | nt | nt | nt
COc1cc2c(cc1OC)C1C(C(=O)Nc3ccccc3N3CCN(C)CC3)c3ccccc3C(=O)N1CC2 (centres undefined) | 6 | 0 | 1 | 0
Cc1cc2c3c(c1)C1(C(=O)N3C(C)(C)CC2C)C(C#N)=C(N)Oc2cc(O)ccc21 (centres undefined) | 67* | 0 | -5 | -1
CCn1c(COc2ccc(C)cc2)nc2ccccc21 | 81* | 0 | 3 | 3
COc1ccc(Cn2c(C3CC3)nc3ccc(NC(C)=O)cc3c2=O)cc1 | 51* | 0 | -5 | 0
CCS(=O)(=O)N1Cc2ccccc2CC1C(=O)Nc1nnc(SCc2ccc(F)cc2)s1 (centres undefined) | -3 | 0 | 2 | 0
Cc1nccc(-c2cc(-c3ccc(Cl)cc3Cl)no2)n1 | 21 | nt | -8 | -1
Cc1cc(-c2n[nH]c(=S)n2/N=C/C=C/c2ccccc2)n[nH]1 | 57* | 0 | 2 | 2
COc1cc(/C=C2/NC(=O)N(Cc3ccccc3F)C2=O)cc(OC)c1O | 21 | 0 | 3 | 0
O=C(Nc1ccc(Cl)cc1)c1ccc2c(c1)OCO2 | 60* | 0 | -2 | 0
Cc1ccccc1N/N=C/c1sc(=O)n(Cc2cccc(C(=O)O)c2)c1Cl | 8 | nt | 2 | 0
Cc1ccc(C)c(S(=O)(=O)N2CCN(C(=O)C3CC3C)CC2)c1 (centres undefined) | -1 | nt | nt | nt
CC(C)OCCCNC(=O)c1cc2c(=O)n(C)c3ccccc3c2n1C | -6 | 0 | 0 | 10
CCN(CC)CCn1c2ccccc2c2nc3ccc([N+](=O)[O-])cc3cc21 | 121* | nt | -22 | 21
Cc1cc(C)nc(Sc2nc(Cl)nc(N(c3ccccc3)c3ccccc3)n2)n1 | 54* | 0 | -23 | 0
CCOC(=O)C1CCN(S(=O)(=O)c2cccc3nonc23)CC1 | -13 | 0 | 1 | 4
Cc1c(C(=O)NCc2ccc3c(c2)cc(C)n3C)cccc1[N+](=O)[O-] | -21 | 0 | 0 | nt
COc1cc(NC(=O)CC(C)S(=O)(=O)c2ccc3c(c2)NC(=O)CO3)cc(OC)c1OC (centres undefined) | 55* | nt | nt | nt
SMILES | HSF1 activator | Hsp70 activator | TNF death inh | zVAD death inh | others
Cc1cc2ncc(-c3ccccc3)nc2cc1C | 40 | nt | nt | nt
O=c1c2ccccc2nnn1CSc1ncnc2ccccc12 | 112* | 0 | -3 | 0
COc1ccc(-n2c(=S)[nH]c3cc(C(=O)N4CCN(c5ccccc5)CC4)ccc3c2=O)cc1 | 5 | nt | nt | nt
O=C(OCC(=O)N1CCN(c2ccccc2)CC1)c1ccc(O)cc1O | 2 | nt | nt | nt
CCN(c1ccccc1)S(=O)(=O)c1ccc(C(=O)N(CCN(C)C)c2nc3c(F)cc(F)cc3s2)cc1 | 1 | nt | nt | nt
N#C/C(=C/c1ccc(-c2cc(C(=O)O)cc(C(=O)O)c2)o1)c1nc2ccccc2s1 | 21 | -1 | 0 | 0
O=C(Cc1ccccc1F)Nc1nc(-c2cccs2)cs1 | 66* | 0 | 1 | 0
N#C/C(=C/c1ccc(N2CCCCC2)o1)c1cccc(F)c1 | 172* | 0 | -5 | 0
COc1ccc(C(CNC(=O)c2cc3ccccc3o2)N2CCCCC2)cc1 (centres undefined) | -1 | 9.3* | 2 | 0 | Hsp70 act DR=i
O=C(NCc1ccco1)c1cc(-c2cccc(Cl)c2)on1 | 49 | 0 | 3 | 2
COC(c1ccc(Cl)cc1)(c1ccc(Cl)cc1)C(Oc1nc(C)cc(C)n1)C(=O)O (centres undefined) | 1 | nt | nt | nt
Cc1ccc(CSc2nnc(CS(=O)Cc3ccc(Cl)cc3Cl)n2C)cc1 (centres undefined) | -3 | 0 | -4 | 0
COc1ccc(C2c3ccc(O)cc3Oc3ncn(Cc4ccco4)c(=N)c32)cc1 (centres undefined) | 75* | nt | -2 | 0
CCc1ccc(N2C(=O)CC(NNc3nc4ccccc4s3)C2=O)cc1 (centres undefined) | 220* | 0 | 0 | 0
Cc1ccc(NC(=O)CSCc2ccc(F)cc2)cc1 | 3 | 0 | 53* | 0
CCOc1cc(/C=N/Nc2ncnc(Cl)c2N)ccc1O | -5 | 0 | 7 | 6
Cc1ccc(SCc2nc3ccccc3[nH]2)cc1 | 90* | 0 | 0 | 0
O=C1/C(=C/c2ccco2)CCC1C1CCCC1 (centres undefined) | 61* | 0 | 2 | 32
CCc1ccc2c(c1)C(=O)c1ccccc1C2=O | 81* | 0 | 1 | 2
Cc1ccc(SCC(=O)N2N=CCC2c2ccccc2)cc1 (centres undefined) | 16 | 0 | 68* | 7
COc1cc(C(=O)NCCc2ccc3c(c2)OCCO3)ccc1OCC(=O)N1CCOCC1 | 1 | 0 | 1 | -2
COc1cc(/C=N\Nc2nncn2N)ccc1OC(C)=O | 56* | nt | nt | nt
CCc1ccccc1NS(=O)(=O)c1cc2c3c(c1)CCN3C(=O)CC2 | 62* | nt | nt | nt
O=C(Cn1c(-c2ccccc2)c[n+]2ccsc12)c1ccc([N+](=O)[O-])cc1 | -10 | 1 | -2 | -2
O=C(O)CSCC(=O)N(c1ccccc1)c1ccccc1 | -3 | nt | nt | nt
SMILES | HSF1 activator | Hsp70 activator | TNF death inh | zVAD death inh | others
Cc1ccc(Cn2cc(S(=O)(=O)c3ccc(C(C)C)cc3)c(=O)c3cc4c(cc32)OCO4)cc1 | 64* | 0 | 0 | 2
CC(Oc1ccc2ccccc2c1)C(=O)NNC(=O)Nc1ccccc1 (centres undefined) | 0 | nt | nt | nt
COc1ccc(NC(=O)N2CCc3ccccc32)cc1 | 65* | -1 | -1 | 0
Cc1ccc(NC(=S)Nc2ccccn2)c(C)c1 | 60* | nt | -1 | 1
CC(C)(Oc1ccc(Cl)cc1)C(=O)Nc1ccc2oc(-c3ccncc3)nc2c1 | 110* | 0 | -2 | -1
CC(C)C(NC(=O)c1ccc(Cl)cc1)C(=O)NCC1CCCO1 (centres undefined) | -6 | nt | nt | nt
S=C(N/N=C/c1ccc(Cl)cc1)N1CCOCC1 | 24 | 0 | 1 | 2
Cc1cccc(-n2cnc3cc([N+](=O)[O-])ccc32)c1 | 15 | 0 | 2 | 20
Cc1ccc(C(=O)CSc2ccccn2)cc1 | 53* | 0 | 1 | 0
O=C1C(c2cc(=O)c3ccccc3[nH]2)=C(O)c2ccccc21 | 65* | 0 | -1 | 3
COc1ccc(CN2CC[C@@H](N3CCOCC3)[C@H](O)C2)cc1F | 3 | nt | nt | nt
